Measurements reported in PubChem BioAssay.
Calls of active or inactive are those of the source.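 How the source made its calls, unless noted: active means fluorescence slope higher than the sample average by over 3 SD (cut at about -0.22 in these data, passing the limit was not always enough); inactive means the rest.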

What was measured:
[1] = inhibitors of TNFa-induced NFkB p65 translocation, primary screen, imaging, HUVEC, MLSMR starter and 10KST1 sets (AID 438;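 active means inhibition above 20% together with a positive visual image hit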;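 further: compound added about 3h40 before a 20 min TNFalpha stimulation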;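 on inhibition: signal is the nuclear over cytoplasmic p65 intensity ratio per well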); details: HUVEC TNFa-induced p65 nuclear translocation; cell count: measured here: nuclei count (cytotoxicity indicator), at 2.08 µM unless noted; inhibition: at 2 µM, stronger effect = higher value unless noted
[2] = reduction of polyQ htt aggregates in cells – imaging, exon1htt(103Q)mCFP cells, high-content imaging, primary screen (AID 483;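 active means visual image review flags a hit and inhibition of aggregation exceeds 20%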;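 further: compound exposure lasted 3 days before fixation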;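 on nuclei count: percent of the per-plate median nuclei count of sample wells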); details: exon1htt(103Q)mCFP cell line, aggregate imaging, at 2 µM; inhibition of aggregation: stronger effect = higher value; nuclei count: measured here: cell count, toxicity
[3] = endothelial E-selectin expression blockers – imaging, HUVEC, immunofluorescence, MLSMR starter and 10KST1 sets, primary screen (AID 487;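 active means visually confirmed hit in the image check and inhibition above 20%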;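 on inhibition: signal is fraction of cell area covered by stained E-selectin grains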;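 on nuclei count: 100% = median nuclei count of all wells on the same plate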); details: HUVEC TNFalpha-induced E-selectin immunofluorescence imaging, at 2 µM; inhibition: stronger effect = higher value; nuclei count: measured here: cell number, toxicity
[4] = biological target: Voltage-gated potassium channel subunit beta-2 (Rattus norvegicus) (UniProt P62483); assay: inhibitors of rat Kvbeta2 reductase activity – biochemical, NADPH fluorescence, primary screen (AID 622); details: recombinant KvBeta, 4-cyanobenzaldehyde reduction, at 10 µM, stronger effect = higher value;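 further: slope of raw intensity against log time taken from 70 to 1610 s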
Sequence of Voltage-gated potassium channel subunit beta-2 (Rattus norvegicus) (P62483 whole entry, looked up): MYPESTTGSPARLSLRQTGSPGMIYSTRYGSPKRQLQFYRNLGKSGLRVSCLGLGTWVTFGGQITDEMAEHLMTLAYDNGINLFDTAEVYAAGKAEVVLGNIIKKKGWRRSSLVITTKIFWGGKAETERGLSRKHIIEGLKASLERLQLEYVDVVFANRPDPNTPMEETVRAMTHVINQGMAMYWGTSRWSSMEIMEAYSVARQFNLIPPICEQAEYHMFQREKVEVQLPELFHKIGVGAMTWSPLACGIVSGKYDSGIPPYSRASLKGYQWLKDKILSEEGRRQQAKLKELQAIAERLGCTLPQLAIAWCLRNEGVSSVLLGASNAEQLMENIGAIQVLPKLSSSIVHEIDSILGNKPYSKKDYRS

[5] = biological target: Voltage-gated potassium channel subunit beta-2 (Rattus norvegicus) (UniProt P62483); assay: enhancers of rat Kvbeta2 NADPH turnover – biochemical, NADPH fluorescence, primary screen (AID 623;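 active means NADPH fluorescence slope more negative than the mean of all samples by about 3 SD, 99.7% confidence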;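 further: fluorescence intensity change per second fitted from 20 to 320 s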); details: Recombinant KvBeta, NADPH fluorescence decrease slope, 10 min; at 10 µM; stronger effect = lower value
[6] = biological target: Alpha-2C adrenergic receptor (Homo sapiens) (UniProt P18825); assay: compounds altering alpha2C-coupled GIRK flux – cell-based, HEK293 alpha2C/GIRK1/2, thallium flux, primary screen (AID 624;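 active means fluorescence slope after compound addition differing from the mean of all screened samples at 99.7% confidence, in either direction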;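 further: slope of fluorescence ratio to pre-addition baseline per second over 15 to 24 s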); details: thallium flux BTC fluorescence, at 10 µM, actives lie on both sides
Sequence of Alpha-2C adrenergic receptor (Homo sapiens) (P18825 whole entry, looked up): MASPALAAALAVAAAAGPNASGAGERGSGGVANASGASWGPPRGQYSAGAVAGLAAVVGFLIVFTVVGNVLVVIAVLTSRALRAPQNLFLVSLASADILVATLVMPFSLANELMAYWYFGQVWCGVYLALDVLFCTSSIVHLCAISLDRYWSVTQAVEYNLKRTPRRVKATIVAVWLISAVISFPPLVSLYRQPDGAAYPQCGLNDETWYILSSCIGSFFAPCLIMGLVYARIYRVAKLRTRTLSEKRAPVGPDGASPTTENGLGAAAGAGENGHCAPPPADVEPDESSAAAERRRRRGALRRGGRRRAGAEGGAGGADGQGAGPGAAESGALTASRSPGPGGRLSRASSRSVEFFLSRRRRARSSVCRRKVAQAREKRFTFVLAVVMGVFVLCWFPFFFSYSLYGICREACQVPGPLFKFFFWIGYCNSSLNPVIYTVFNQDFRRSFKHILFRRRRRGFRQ

[7] = blockers of RIG-like receptor reporter activation – cell-based, Sendai virus stimulus, luciferase, 10K MLSCN set, TLR/RLR signaling modifier project, primary screen (AID 602276;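 active means inhibition at or above 50% at 10 µM; inactive means inhibition below 50%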;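 further: firefly luciferase from ISG56 promoter only with Renilla not read in this screen; 0% = Sendai virus plus DMSO and 100% = medium plus DMSO without virus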); details: HEK293 RL24 IRF3 luciferase reporter, at 10 µM, stronger effect = higher value
[8] = TLR3 IRF3 reporter activation blockers – cell-based, poly I:C stimulus, luciferase, 10K MLSCN set, primary screen (AID 602277;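 active means inhibition of the reporter signal at or above 50%; inactive means inhibition below 50%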); details: HEK293-TLR3 RL24 IRF3 luciferase reporter, at 10 µM, stronger effect = higher value

SMILES | cell count [1] | inhibition [1] | inhibition of aggregation [2] | nuclei count [2] [%] | inhibition [3] | nuclei count [3] [%] | fluorescence slope [4] | NADPH fluorescence slope [5] | slope [6] | inhibition [7] | inhibition [8]
CCN1CCN(C(=O)COc2cc(=O)n(CC)c3ccccc23)CC1 | 357 | 0% (inactive) | -14.7% (inactive) | 99.2 | -7.3% (inactive) | 115 | -0.386 (inactive) | -4.3e-05 (inactive) | 0.00614 (inactive) | 3.27% (inactive) | 36.3% (inactive)
c1cncc(CNC2=NCCCCC2)c1 | 315 | 2.9% (inactive) | 2.4% (inactive) | 114 | -154% (inactive) | 127 | -0.469 (inactive) | -0.000124 (inactive) | 0.0069 (inactive) | 5.89% (inactive) | 24.1% (inactive)
Cc1cc(C)c(C(=O)CN2CCOCC2)c(C)c1 | 408 | 7.3% (inactive) | 7.9% (inactive) | 89.5 | -77.5% (inactive) | 115 | -0.419 (inactive) | -0.000154 (inactive) | 0.00628 (inactive) | 13.2% (inactive) | 24.8% (inactive)
CC(C)OCCCNC(=O)c1c(N)n(CC2CCCO2)c2nc3ccccc3nc12 (stereo not drawn) | 430 | -6.7% (inactive) | -14.6% (inactive) | 75 | -83% (inactive) | 196 | -0.0369 (inactive) | 2e-05 (inactive) | 0.00623 (inactive) | 11.4% (inactive) | 19.9% (inactive)
O=C1CC(c2ccccc2)CC(O)=C1C=NCCN1CCN(C(=O)Cc2ccccc2)CC1 (stereo not drawn) | 450 | 2.9% (inactive) | 8.6% (inactive) | 92.1 | -82.2% (inactive) | 115 | -0.529 (inactive) | 3.3e-05 (inactive) | 0.00558 (inactive) | 17.1% (inactive) | 25.9% (inactive)
CCN1c2nc3ccccn3c(=O)c2CC2(C(=O)N(C)C(=O)N(C)C2=O)C1C (stereo not drawn) | 359 | 4.3% (inactive) | -17.6% (inactive) | 104 | -34% (inactive) | 114 | -0.482 (inactive) | 1.6e-06 (inactive) | 0.00491 (inactive) | 19% (inactive) | 19.6% (inactive)
CC(C)OCCCNC(=O)c1c(N)n(Cc2cccs2)c2nc3ccccc3nc12 | 434 | -9.3% (inactive) | 17.9% (inactive) | 90.9 | 4.6% (inactive) | 134 | -0.212 (inactive) | 1.8e-05 (inactive) | 0.00386 (inactive) | 14.8% (inactive) | 37.4% (inactive)
CCCCCCC(N)CC(=O)O (stereo not drawn) | 689 | 2.4% (inactive) | -9.8% (inactive) | 116 | 42.8% (inactive) | 80.1 | -0.456 (inactive) | -3e-05 (inactive) | 0.00377 (inactive) | 9.07% (inactive) | 28% (inactive)
C=CCn1c(O)c(C(C)=NCc2cccnc2)c(=O)[nH]c1=O | 364 | -1% (inactive) | 15.3% (inactive) | 96 | -99.8% (inactive) | 162 | -0.429 (inactive) | -4.2e-05 (inactive) | 0.00457 (inactive) | 9.61% (inactive) | 32.6% (inactive)
CCCCn1c(C)c(C(=O)OCC)c2c(CN3CCOCC3)c(O)ccc21 | 702 | 0.6% (inactive) | -0.7% (inactive) | 82.8 | -44.3% (inactive) | 100 | -0.373 (inactive) | -2.7e-05 (inactive) | 0.00475 (inactive) | 11.9% (inactive) | 19.2% (inactive)
COc1ccc(C(=O)C(C)(C)NO)cc1 | 653 | -4.6% (inactive) | 12.4% (inactive) | 94.3 | -81.1% (inactive) | 119 | -0.62 (inactive) | 1.3e-05 (inactive) | 0.00701 (inactive) | 12.6% (inactive) | 26.7% (inactive)
CN(C)CCN=Cc1c(O)n(-c2cccc3ccccc23)c(=O)[nH]c1=O | 569 | 0% (inactive) | -6.8% (inactive) | 107 | 25.9% (inactive) | 110 | -0.419 (inactive) | -4.5e-05 (inactive) | 0.00451 (inactive) | 14% (inactive) | 11.3% (inactive)
O=c1[nH]c(=O)n(-c2ccc(F)cc2)c(O)c1C=Nc1ccccc1N1CCCC1 | 459 | -0.3% (inactive) | -4.4% (inactive) | 112 | -109% (inactive) | 118 | -0.0108 (inactive) | 1.9e-06 (inactive) | 0.00376 (inactive) | 3.89% (inactive) | 14.6% (inactive)
C[C@H]1CCCC(=O)CCC/C=C/c2cc(O)cc(O)c2C(=O)O1 | 420 | 6.1% (inactive) | 4.4% (inactive) | 93.9 | -42% (inactive) | 108 | -0.55 (inactive) | -7.2e-05 (inactive) | 0.00303 (inactive) | 13.5% (inactive) | 8.12% (inactive)
CN(C)c1cc(N)c2c(n1)CCC2 (tested in a mixture with another compound) | 443 | -0.3% (inactive) | -9% (inactive) | 98.2 | -17.4% (inactive) | 124 | -0.376 (inactive) | -5.8e-05 (inactive) | 0.00598 (inactive) | 11.4% (inactive) | 17.8% (inactive)
CN1CCN(c2nc3ccccc3c(=O)n2-c2ccccc2)CC1 | 568 | -2.3% (inactive) | -4.9% (inactive) | 70.3 | -3.5% (inactive) | 102 | -0.57 (inactive) | -2.8e-05 (inactive) | 0.00748 (inactive) | 845% [above what the read-out allows, likely interference] (active) | 50.1% (active)
O=C(c1sc2ccccc2c1Cl)N1CCC2(CC1)OCCO2 | 388 | 2.5% (inactive) | -5.9% (inactive) | 107 | -59.7% (inactive) | 105 | -0.405 (inactive) | 3e-05 (inactive) | 0.00266 (inactive) | -10.2% (inactive) | -29.6% (inactive)
Cc1ccnc(-n2c(-c3ccco3)nc3ccccc3c2=O)c1 | 445 | 10.2% (inactive) | -19.2% (inactive) | 115 | -4.3% (inactive) | 106 | -0.508 (inactive) | -3.8e-05 (inactive) | 0.0068 (inactive) | 6.03% (inactive) | -0.166% (inactive)
CCCNS(=O)(=O)c1ccc(OCC(=O)N2CCN(Cc3ccccc3)CC2)cc1 | 296 | -7.1% (inactive) | -5% (inactive) | 115 | -3.1% (inactive) | 110 | -0.476 (inactive) | -7e-05 (inactive) | 0.00533 (inactive) | -3.33% (inactive) | -4.45% (inactive)
O=P(OCC(F)(F)C(F)F)(N1CCCCC1)N1CCCCC1 | 336 | -10.1% (inactive) | -9.4% (inactive) | 121 | -152% (inactive) | 134 | -0.5 (inactive) | 2.3e-05 (inactive) | 0.00426 (inactive) | 7.79% (inactive) | 9.95% (inactive)
CCOC(=O)C1SC2(C(F)F)CC1(O)c1c(c(OC)c3occc3c1OC)O2 (stereo not drawn) | 665 | -5.1% (inactive) | 13% (inactive) | 98.5 | 52.9% (inactive) | 105 | -0.326 (inactive) | -5.6e-05 (inactive) | 0.00497 (inactive) | 4.1% (inactive) | 14.4% (inactive)
O=C(CN1C2CCC1CC(O)(c1cccnc1)C2)Nc1ccc2c(c1)OCO2 (stereo not drawn) | 414 | 7.5% (inactive) | -3.4% (inactive) | 104 | -176% (inactive) | 115 | -0.591 (inactive) | 5.6e-07 (inactive) | 0.00303 (inactive) | 15% (inactive) | 22.4% (inactive)
Cc1cccc(N2CCc3c2nc2ccccc2c3N)c1 | 731 | -6.5% (inactive) | -7.8% (inactive) | 98 | -54.5% (inactive) | 112 | -0.113 (active) | -9.7e-06 (inactive) | 0.00452 (inactive) | 15.5% (inactive) | 31.6% (inactive)
Cc1ccc2nc(N3CCN(C)CC3)[nH]c2c1 | 369 | -15.9% (inactive) | 5.5% (inactive) | 87.6 | 5.8% (inactive) | 97.7 | -0.506 (inactive) | 4.2e-05 (inactive) | 0.00535 (inactive) | -66.5% (inactive) | -98.1% (inactive)
CCc1ccc(OCCCN=C(C)c2c(O)n(C)c(=O)n(C)c2=O)cc1 | 627 | 0.2% (inactive) | -0.8% (inactive) | 84.3 | 23.8% (inactive) | 95.1 | -0.385 (inactive) | 2.2e-06 (inactive) | 0.00351 (inactive) | 11.6% (inactive) | 14.8% (inactive)
O=C(c1ccc2nc(-c3ccco3)c(-c3ccco3)nc2c1)N1CCC2(CC1)OCCO2 | 597 | -12.6% (inactive) | -4.6% (inactive) | 93.5 | 9% (inactive) | 105 | -0.104 (inactive) | -5.1e-06 (inactive) | 0.00382 (inactive) | -1.04% (inactive) | -7.99% (inactive)
Cc1ccccc1NC1=NCCCS1 | 457 | -10.3% (inactive) | 29.9% (active) | 83.1 | 67.8% (inactive) | 74.1 | -0.357 (inactive) | -3.1e-05 (inactive) | 0.00361 (inactive) | 0.817% (inactive) | 19% (inactive)
CCN1c2nc3c(C)cccn3c(=O)c2CC2(C(=O)N(C)C(=O)N(C)C2=O)C1C (stereo not drawn) | 413 | 8.9% (inactive) | 8.3% (inactive) | 100 | 19.8% (inactive) | 111 | -0.477 (inactive) | -5.3e-05 (inactive) | 0.00711 (inactive) | 16.5% (inactive) | 17.7% (inactive)
